Measurements published in the supplement of paper PMC9492666.

Assays:
HCC1937 = test: relative cell viability, compound + erastin, vs DMSO (fraction of DMSO control); higher = less growth inhibition; settings: 72 h
MDA-MB-231 = test: as above; settings: 72 h
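Also: viability read by CCK-8 kit in 96-well plates, part of a combination screen pairing lipid-metabolism-targeting compounds with erastin.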

Row | SMILES | relative cell viability (HCC1937) | relative cell viability (MDA-MB-231)
1 | CC(=O)Oc1cc(C(F)(F)F)ccc1C(=O)O [Triflusal] + CCOc1ccccc1-n1c(C(C)N2CCN(C(=O)COc3ccc(Cl)cc3)CC2)nc2ccccc2c1=O [erastin] | 0.751 | 0.648
2 | CC1(C)CC[C@]2(C(=O)O[C@@H]3O[C@H](CO)[C@@H](O)[C@H](O)[C@H]3O)CC[C@]3(C)C(=CC[C@@H]4[C@@]5(C)CC[C@H](O[C@@H]6O[C@H](C(=O)O)[C@@H](O)[C@H](O)[C@H]6O)C(C)(C)[C@@H]5CC[C@]43C)[C@@H]2C1 [Chikusetsusaponin IVa] + CCOc1ccccc1-n1c(C(C)N2CCN(C(=O)COc3ccc(Cl)cc3)CC2)nc2ccccc2c1=O [erastin] | 0.592 | 0.682
3 | COc1ccc([C@@H]2OC[C@H]3[C@@H]2CO[C@@H]3c2ccc(O[C@@H]3O[C@H](CO)[C@@H](O)[C@H](O)[C@H]3O)c(OC)c2)cc1OC [Forsythin] + CCOc1ccccc1-n1c(C(C)N2CCN(C(=O)COc3ccc(Cl)cc3)CC2)nc2ccccc2c1=O [erastin] | 0.718 | 0.754
4 | Cc1c(C(=O)NN2CCOCC2)nn(-c2ccc(Cl)cc2Cl)c1-c1ccc(I)cc1 + CCOc1ccccc1-n1c(C(C)N2CCN(C(=O)COc3ccc(Cl)cc3)CC2)nc2ccccc2c1=O [erastin] | 0.1 | 0.325
5 | CC(C)(Oc1ccc(C(=O)c2ccc(Cl)cc2)cc1)C(=O)O [Choline Fenofibrate] + CCOc1ccccc1-n1c(C(C)N2CCN(C(=O)COc3ccc(Cl)cc3)CC2)nc2ccccc2c1=O [erastin] | 0.848 | 0.662
